From PubChem BioAssay (Tox21)
Values joined by “and” are separate entries in the source; they are usually repeats but may differ in a detail not shown here. Identical values can stand only once. Active and inactive are the calls of the source. Unless noted, calls follow the shape of the dose curve; as a rule, active = well fitted curve in the direction sought with a large enough effect in the repeat runs; inconclusive = weak or mixed curves; inactive = no such curve, though single readings can be large; an effect the other way counts as inactive or inconclusive.

Tests used:
[1] = qHTS assay to identify small molecule antagonists of the glucocorticoid receptor (GR) signaling pathway - cell viability counter screen (AID 720693); also: nearly all actives have a fitted effect of over 55% in size
[2] = qHTS assay for identifying genotoxic compounds that show differential cytotoxicity against isogenic chicken DT40 cell lines with known DNA damage response pathways - wild type cell line (AID 743012); also: nearly all actives have a fitted effect of over 60% in size; also: potency is read from the fitted curve at half-maximal effect
Summary of the method: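 Wild-type DT40 cells (300/well) exposed to compounds for 40 hours at 37 C/5% CO2. Viability read by CellTiter-Glo luminescence after 30 min at room temperature.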

[3] = qHTS assay for identifying genotoxic compounds that show differential cytotoxicity against isogenic chicken DT40 cell lines with known DNA damage response pathways - Rev3 mutant cell line (AID 743014); also: nearly all actives have a fitted effect of over 55% in size; also: potency is read from the fitted curve at half-maximal effect
[4] = qHTS assay for identifying genotoxic compounds that show differential cytotoxicity against isogenic chicken DT40 cell lines with known DNA damage response pathways - Rad54/Ku70 mutant cell line (AID 743015); also: nearly all actives have a fitted effect of over 60% in size; also: potency is read from the fitted curve at half-maximal effect
[5] = qHTS assay to identify small molecule antagonists of the androgen receptor (AR) signaling pathway using the MDA cell line - cell viability counter screen (AID 743041; also: nearly all actives have a fitted effect of over 45% in size; also: potency is read from the fitted curve at half-maximal effect)
Summary of the method: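 Viability counter screen run alongside the AR antagonist reporter: cells seeded 5 h before compound, R1881 added, 16 h incubation at 37C without CO2, fluorescent CellTiter-Fluor signal quantified.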

[6] = qHTS assay to identify small molecule antagonists of the thyroid receptor (TR) signaling pathway (AID 743065); also: nearly all actives have a fitted effect of over 55% in size; also: potency is read from the fitted curve at half-maximal effect
Summary of the method: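 GH3.TRE-Luc rat pituitary cells carrying two TR response elements driving luciferase were plated for 4 h, given compound plus 1 nM T3 (final), and incubated 23.5 h at 37 C. ONE-Glo luminescence measured reporter inhibition; CellTiter-Fluor fluorescence tracked cytotoxicity.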

[7] = tested on: thyroid hormone receptor (rat, GH3 cells); experiment: qHTS assay to identify small molecule agonists of the thyroid receptor (TR) signaling pathway (AID 743066; calls by dose curve)
[8] = qHTS assay to identify small molecule antagonists of the estrogen receptor alpha (ER-alpha) signaling pathway - cell viability counter screen (AID 743074; calls by dose curve;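 also: HEK293 cells carrying ER-alpha-UAS-bla reporter stimulated with 17beta-estradiol; nearly all actives have a fitted effect of over 45% in size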)
[9] = qHTS assay to identify small molecule antagonists of the estrogen receptor alpha (ER-alpha) signaling pathway using the BG1 cell line - cell viability counter screen (AID 743081);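 also: compound given together with 17beta-estradiol as the ER stimulus; nearly all actives have a fitted effect of over 45% in size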; also: potency is read from the fitted curve at half-maximal effect
Aromatase (Homo sapiens) = Aromatase (Homo sapiens) (UniProt P11511); experiment: qHTS assay to identify aromatase inhibitors (AID 743083); also: nearly all actives have a fitted effect of over 55% in size
Chain of Aromatase (Homo sapiens) (P11511 whole entry, looked up): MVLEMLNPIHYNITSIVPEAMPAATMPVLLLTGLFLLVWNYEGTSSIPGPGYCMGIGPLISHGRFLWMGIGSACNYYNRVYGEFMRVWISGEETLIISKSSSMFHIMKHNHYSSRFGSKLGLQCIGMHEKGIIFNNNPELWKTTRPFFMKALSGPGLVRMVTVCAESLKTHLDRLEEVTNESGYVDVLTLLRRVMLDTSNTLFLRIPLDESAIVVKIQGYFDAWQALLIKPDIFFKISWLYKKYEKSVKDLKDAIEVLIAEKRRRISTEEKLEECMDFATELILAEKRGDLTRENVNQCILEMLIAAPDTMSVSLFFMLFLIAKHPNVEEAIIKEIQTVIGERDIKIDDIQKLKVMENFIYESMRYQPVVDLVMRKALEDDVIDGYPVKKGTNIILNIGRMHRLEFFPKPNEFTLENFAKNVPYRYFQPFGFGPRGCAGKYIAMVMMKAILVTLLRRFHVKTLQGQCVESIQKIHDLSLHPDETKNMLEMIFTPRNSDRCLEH

[10] = qHTS assay to identify aromatase inhibitors - cell viability counter screen (AID 743084); also: potency is read from the fitted curve at half-maximal effect
[11] = qHTS assay to identify small molecule antagonists of the thyroid receptor (TR) signaling pathway - cell viability counter screen (AID 743064); also: nearly all actives have a fitted effect of over 50% in size; also: potency is read from the fitted curve at half-maximal effect
Summary of the method: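 GH3.TRE-Luc cells, 4 h pre-plating; cpd + T3 1 nM final; 37 °C 23.5 h; CellTiter-Fluor 30 min; fluorescence read.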

[12] = molecular target: Estrogen receptor (Homo sapiens) (UniProt P03372); experiment: qHTS assay to identify small molecule antagonists of the estrogen receptor alpha (ER-alpha) signaling pathway (AID 743069; active = well fitted curve in the direction sought with a large enough effect in the signal ratio in the repeat runs, not every such curve was filed as active; inconclusive = weak or mixed curves, or effect the other way; inactive = no such curve, though single readings can be large or run the other way; the % refers to the signal ratio; also: potency is read from the fitted curve at half-maximal effect)
Chain of Estrogen receptor (Homo sapiens) (P03372 whole entry, looked up): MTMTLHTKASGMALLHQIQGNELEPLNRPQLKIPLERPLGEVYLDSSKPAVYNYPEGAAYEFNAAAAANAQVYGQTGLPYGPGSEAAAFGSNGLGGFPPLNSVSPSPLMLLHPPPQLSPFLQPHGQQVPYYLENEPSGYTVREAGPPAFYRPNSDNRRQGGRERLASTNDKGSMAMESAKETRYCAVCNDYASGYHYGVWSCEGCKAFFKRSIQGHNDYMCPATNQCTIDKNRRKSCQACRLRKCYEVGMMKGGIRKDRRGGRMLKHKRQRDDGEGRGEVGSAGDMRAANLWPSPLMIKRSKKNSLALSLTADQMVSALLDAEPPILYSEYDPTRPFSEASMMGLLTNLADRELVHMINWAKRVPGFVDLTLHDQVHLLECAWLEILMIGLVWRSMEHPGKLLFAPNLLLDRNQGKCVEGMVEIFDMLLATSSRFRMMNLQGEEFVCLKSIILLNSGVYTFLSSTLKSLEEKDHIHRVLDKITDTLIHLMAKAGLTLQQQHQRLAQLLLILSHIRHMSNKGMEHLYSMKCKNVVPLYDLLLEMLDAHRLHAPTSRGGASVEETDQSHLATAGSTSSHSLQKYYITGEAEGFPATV
Summary of the method: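 Estradiol-stimulated ER-alpha-UAS-bla HEK293 cells, 18 hr compound exposure at 37C. LiveBLAzer B/G substrate, 2 hr RT, fluorescence read.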

[13] = molecular target: Estrogen receptor (Homo sapiens) (UniProt P03372); experiment: qHTS assay to identify small molecule agonists of the estrogen receptor alpha (ER-alpha) signaling pathway (AID 743075; calls by dose curve;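 also: HEK293 GripTite cells with ER-alpha and UAS-driven beta-lactamase reporter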)
[14] = molecular target: Androgen receptor (Homo sapiens) (UniProt P10275); experiment: qHTS assay to identify small molecule agonists of the androgen receptor (AR) signaling pathway using the MDA cell line (AID 743040; also: nearly all actives have a fitted effect of over 20% in size; also: potency is read from the fitted curve at half-maximal effect)
Chain of Androgen receptor (Homo sapiens) (P10275 whole entry, looked up): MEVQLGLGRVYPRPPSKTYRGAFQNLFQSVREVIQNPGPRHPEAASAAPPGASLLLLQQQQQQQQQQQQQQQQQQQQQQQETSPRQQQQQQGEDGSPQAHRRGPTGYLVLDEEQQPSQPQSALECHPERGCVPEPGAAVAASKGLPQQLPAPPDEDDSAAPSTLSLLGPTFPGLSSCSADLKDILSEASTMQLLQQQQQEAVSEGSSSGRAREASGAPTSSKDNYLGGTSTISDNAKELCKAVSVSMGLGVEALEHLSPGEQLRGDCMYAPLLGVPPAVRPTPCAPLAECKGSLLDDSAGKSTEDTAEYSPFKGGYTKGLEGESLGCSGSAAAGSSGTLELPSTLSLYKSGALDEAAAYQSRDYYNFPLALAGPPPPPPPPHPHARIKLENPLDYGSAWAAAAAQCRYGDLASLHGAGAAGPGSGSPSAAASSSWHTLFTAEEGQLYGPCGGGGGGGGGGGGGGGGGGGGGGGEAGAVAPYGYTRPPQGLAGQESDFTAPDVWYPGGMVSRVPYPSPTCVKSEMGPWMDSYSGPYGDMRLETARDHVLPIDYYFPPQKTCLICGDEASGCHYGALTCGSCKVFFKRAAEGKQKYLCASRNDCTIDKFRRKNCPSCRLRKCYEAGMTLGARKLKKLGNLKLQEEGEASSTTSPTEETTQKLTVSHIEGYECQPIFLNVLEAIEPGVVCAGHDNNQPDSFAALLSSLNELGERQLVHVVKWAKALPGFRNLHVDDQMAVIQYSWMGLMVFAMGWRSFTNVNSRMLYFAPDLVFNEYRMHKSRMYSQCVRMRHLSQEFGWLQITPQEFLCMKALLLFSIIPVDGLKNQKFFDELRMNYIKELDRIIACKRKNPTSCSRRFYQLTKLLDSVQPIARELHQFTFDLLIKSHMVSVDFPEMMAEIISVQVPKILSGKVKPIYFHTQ
Summary of the method: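 Luminescence from ONE-Glo, read after 30 min at room temperature, reflects MMTV-driven luciferase in MDA-kb2 cells (AR- and GR-responsive). Treatment lasted 16 h at 37C, 0% CO2.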

[15] = molecular target: Estrogen receptor (Homo sapiens) (UniProt P03372); experiment: qHTS assay to identify small molecule agonists of the estrogen receptor alpha (ER-alpha) signaling pathway using the BG1 cell line (AID 743079); conditions: BG1Luc4E2 cells, ERE-luciferase agonist, 22 h; activation: at 70.3 µM (top of the series); also: nearly all actives have a fitted effect of over 20% in size
[16] = qHTS assay to identify small molecule antagonists of the estrogen receptor alpha (ER-alpha) signaling pathway using the BG1 cell line (AID 743080; calls by dose curve;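 also: BG1 cells stimulated with 17beta-estradiol alongside compound; nearly all actives have a fitted effect of over 25% in size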; also: potency is read from the fitted curve at half-maximal effect)
Summary of the method: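 Seeding, 24 h rest, compound transfer from DMSO, 17beta-estradiol addition, 21.5 h incubation, CellTiter-Fluor (30 min, 37 C), then ONE-Glo (30 min, room temperature): this sequence was run on BG1-Luc-4E2 reporter cells.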

[17] = molecular target: Androgen receptor (Homo sapiens) (UniProt P10275); experiment: qHTS assay to identify small molecule agonists of the androgen receptor (AR) signaling pathway (AID 743036; active = well fitted activation curve with a large enough effect in the signal ratio in the repeat runs, with a control signal flat, not every such curve was filed as active; inconclusive = weak or mixed curves, or effect the other way; inactive = no such curve, though single readings can be large or run the other way; the % refers to the signal ratio; also: potency is read from the fitted curve at half-maximal effect)
Summary of the method: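 AR-bla HEK293 cells, 2,000/well; 4 h preincubation 37C/5% CO2; compound (DMSO) 16 h at 37C; LiveBLAzer B/G FRET substrate 2 h RT; fluorescence intensity read-out.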

[18] = qHTS assay to identify small molecule antagonists of the androgen receptor (AR) signaling pathway - cell viability counter screen (AID 743033; also: nearly all actives have a fitted effect of over 45% in size)
[19] = molecular target: Androgen receptor (Homo sapiens) (UniProt P10275); experiment: qHTS assay to identify small molecule antagonists of the androgen receptor (AR) signaling pathway using the MDA cell line (AID 743042; also: nearly all actives have a fitted effect of over 55% in size)
Summary of the method: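 MDA-kb2 cells (human breast carcinoma, stably carrying an MMTV-luciferase reporter responsive to AR and GR) were plated at 3,000 cells/well and preincubated 5 hr at 37C, then given compound plus R1881 agonist for 16 h. ONE-Glo luminescence was read.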

Measured: Potency

CCCCCCCC/C=C\CCCCCCCC(=O)OC
inactive: [1] | [2] | [3] | [4] | [5] | [6] | [7] | [8] | [9] | Aromatase (Homo sapiens) | [10]

CN(C)C(=O)Nc1ccc(Oc2ccc(Cl)cc2)cc1
inactive: [1] | [11] | [7] | [8] | [10]
active: [2] 21.7 µM | [3] 24.3 µM | [4] 15.4 µM | [6] 54.5 µM

CCCCOC(=O)CCS
inactive: [1] | [2] | [3] | [4] | [5] | [11] | [6] | [12] | [8] | [13] | [9] | [10]

Cc1c(C(=O)NN2CCCCC2)nn(-c2ccc(Cl)cc2Cl)c1-c1ccc(Cl)cc1
active: [2] 11.9 µM | [3] 11.9 µM | [4] 11.9 µM | [11] 16.8 µM | [6] 11.9 µM
inactive: [1] | [14] | [5] | [13] | [15] | [16] | [9] | Aromatase (Homo sapiens) | [10]

O=C(Nc1ccc([N+](=O)[O-])cc1)Nc1ccc([N+](=O)[O-])cc1
active: [2] 10.6 µM | [3] 10.6 µM | [4] 11.9 µM
inactive: [1] | [5] | [7] | [9] | Aromatase (Homo sapiens) | [10]

CC(=O)Nc1ccccc1C
inactive: [1] | [2] | [3] | [4] | [5] | [11] | [6] | [7] | [12] | [13] | [15] | [16] | [9] | Aromatase (Homo sapiens) | [10]

CCN(Cc1cccc(S(=O)(=O)O)c1)c1ccc(C(=C2C=CC(=[N+](CC)Cc3cccc(S(=O)(=O)[O-])c3)C=C2)c2ccccc2)cc1
inactive: [1] | [2] | [3] | [4] | [5] | [11] | [7] | [12] | [8] | [13] | [15] | [16] | [9] | Aromatase (Homo sapiens) | [10]

O=C(O)c1ccc(CO)o1
inactive: [1] | [2] | [3] | [4] | [5] | [6] | [7] | [8] | [9] | Aromatase (Homo sapiens) | [10]

CSc1ccc(Oc2ccc(S(N)(=O)=O)cc2CN(C)C)cc1C
active: [2] 24.3 µM | [3] 27.3 µM | [4] 61.1 µM | [11] 54.5 µM | [6] 27.3 µM
inactive: [1] | [17] | [14] | [5] | [13] | [9] | [10]

COc1ccccc1N=Nc1c(S(=O)(=O)O)cc2cc(S(=O)(=O)O)cc(NC(C)=O)c2c1O
active: [2] 28.8 µM | [3] 18.2 µM | [4] 14.4 µM | [5] 45.7 µM | [11] 32.3 µM | [9] 28.8 µM | [10] 20.4 µM
inactive: [1] | [7] | [8]

CCCC(=O)O[C@]1(C(=O)COC(=O)CC)CC[C@H]2[C@@H]3CCC4=CC(=O)CC[C@]4(C)[C@H]3[C@@H](O)C[C@@]21C
active: [17] 0.0239 µM | [14] 0.119 µM
inactive: [1] | [2] | [3] | [18] | [5] | [19] | [11] | [6] | [7] | [8] | [13] | [9] | Aromatase (Homo sapiens) | [10]

Cc1cc(S(=O)(=O)O)ccc1N=Nc1c(O)ccc2ccccc12
active: [3] 61.1 µM | [5] 30.6 µM | [11] 17.2 µM | [9] 30.6 µM | [10] 27.3 µM
inactive: [1] | [2] | [4] | [7] | [8] | Aromatase (Homo sapiens)

NC(=O)Cn1c(=O)cc(CCN2CCN(c3nccc4sccc34)CC2)c2ccc(F)cc21
inactive: [1] | [5] | [8] | [13] | [16] | [9] | Aromatase (Homo sapiens) | [10]
active: [2] 27.3 µM | [3] 27.3 µM | [4] 24.3 µM

CC1=NN(c2ccc(C(=O)O)cc2)C(=O)C1
inactive: [1] | [2] | [3] | [4] | [14] | [5] | [19] | [11] | [6] | [8] | [9] | Aromatase (Homo sapiens) | [10]

COCCOC(=O)C1=C(C)NC(C)=C(C(=O)OC/C=C/c2ccccc2)C1c1cccc([N+](=O)[O-])c1 (configuration not stated)
active: [2] 13.3 µM | [3] 11.9 µM | [4] 11.9 µM | [11] 13.3 µM | [6] 11.9 µM | [12] 23.9 µM [inconclusive]
inactive: [1] | [8] | [13] | [16] | [9]

O=C(CCCCCCC(=O)Nc1ccccc1)NO
inactive: [1] | [5] | [7] | [8] | [13] | [9]
active: [2] 1.06 µM | [3] 531 nM and 841 nM | [4] 1.5 µM | [11] 3.35 µM and 2.11 µM | [6] 2.11 µM and 2.66 µM | [16] 5.96 µM and 4.22 µM

COc1ccc(CCC(=O)c2c(O)cc(O[C@@H]3O[C@H](CO)[C@@H](O)[C@H](O)[C@H]3O[C@@H]3O[C@@H](C)[C@H](O)[C@@H](O)[C@H]3O)cc2O)cc1O
inactive: [1] | [2] | [3] | [18] | [17] | [14] | [5] | [19] | [11] | [6] | [7] | [12] | [8] | [13] | [15] | [16] | [9] | Aromatase (Homo sapiens) | [10]

CC1=CC(O)CC(C)(C)C1 (configuration not stated)
inactive: [1] | [2] | [3] | [4] | [5] | [11] | [6] | [7] | [12] | [8] | [13] | [15] | [16] | [9] | Aromatase (Homo sapiens) | [10]
